From PubChem BioAssay AID504636 (National Center for Advancing Translational Sciences (NCATS), 2011)
About 490 (45%) of roughly 1,100 compounds were called active. Another 33% or so got no clear call; they are omitted. Calls come from the whole dose curve. The set was probably picked from earlier hits. The entries come from a sample that favours actives as a whole.

molecular target: ATP-dependent 6-phosphofructokinase (Trypanosoma brucei brucei) (UniProt O15648); assay: Tb PFK orthogonal confirmatory assay using ATP depletion (Kinase-Glo Plus) as an alternative measure of Tb PFK activity: Hit Validation; details: Tb PFK enzyme, Kinase-Glo Plus luminescence; series mostly up to 57.5 µM; note: nearly all actives have a fitted effect of over 60% in size
Sequence (O15648 whole entry, looked up): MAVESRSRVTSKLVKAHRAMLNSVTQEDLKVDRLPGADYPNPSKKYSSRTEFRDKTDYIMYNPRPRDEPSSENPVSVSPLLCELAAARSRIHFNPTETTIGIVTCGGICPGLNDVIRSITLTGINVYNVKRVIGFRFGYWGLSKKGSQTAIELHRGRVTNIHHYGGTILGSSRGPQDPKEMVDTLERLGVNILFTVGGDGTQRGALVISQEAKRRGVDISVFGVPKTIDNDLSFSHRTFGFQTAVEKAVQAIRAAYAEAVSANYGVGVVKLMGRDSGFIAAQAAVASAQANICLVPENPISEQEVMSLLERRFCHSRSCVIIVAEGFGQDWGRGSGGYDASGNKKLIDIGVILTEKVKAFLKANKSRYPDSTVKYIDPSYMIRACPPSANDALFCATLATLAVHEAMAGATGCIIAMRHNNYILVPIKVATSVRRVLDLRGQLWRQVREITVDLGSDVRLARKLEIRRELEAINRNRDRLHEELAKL
Text: Various species of the protozoan family Trypanosomatidae are responsible for a range of serious human diseases in tropical and subtropical areas of the world. […] Many of the disorders caused by trypanosomatids are fatal if left untreated, but most currently used drugs are inefficient and toxic.
Oxidative metabolism involving the mitochondrial tricarboxylic acid cycle and oxidative phosphorylation are repressed in these parasites, and recent RNA interference (RNAi) experiments have shown that even partial depletion of certain individual glycolytic enzymes can lead to the death of cultured parasites. One such glycolytic enzyme, phosphofructokinase (PFK), catalyzes the formation of fructose-1,6-bisphosphate (F1,6BP) and ADP from fructose-6-phosphate (F6P) and ATP, and in many metabolic circumstances makes an important contribution to the control of flux through the glycolytic pathway. As a specific glycolytic target, PFK is particularly attractive as it catalyzes the first irreversible step in glycolysis, and structural and kinetic studies have shown very substantial and essential differences from corresponding host enzymes, allowing for the discovery of parasite-selective inhibitors.
The primary qHTS data of T. brucei PFK and ADP-Glo confirmatory data are available in PubChem (AIDs: 485367 and 485368). A luminescent secondary assay was also performed that used luciferase-based nucleotide detection (Kinase-Glo Plus, Promega) similar to the qHTS, but which used ATP (rather than ADP) concentration as an alternate measure of T. brucei PFK activity. The assay measures substrate depletion (ATP) rather than product formation (ADP), coupled to an identical manner of luciferase-based signal detection. As such, compounds which truly act on T. brucei PFK produce a change in signal in the opposite direction of the primary qHTS assay, while compounds which affect the final luciferase reaction produce signal changes in identical directions. Compounds were screened as a concentration-titration series that ranged from 57uM to 0.7nM.
1. Verlinde, C.L., et al., Glycolysis as a target for the design of new anti-trypanosome drugs. Drug Resist Updat, 2001. 4(1): p. 50-65.
2. Albert, M.A., et al., Experimental and in silico analyses of glycolytic flux control in bloodstream form Trypanosoma brucei. J Biol Chem, 2005. 280(31): p. 28306-15.
3. […] J Mol Biol, 2009. 385(5): p. 1519-33.
NIH Molecular Libraries Probe Production Network [MLPCN]
NIH Chemical Genomics Center [NCGC]
PI Name: Dr. Malcolm Walkinshaw
Substrate buffer was dispensed into white, solid 1536-well plates at 3ul/well in 0.1M triethanolamine (TEA) buffer, pH 8.0, containing final concentrations of 5 mM MgCl2, 0.01% Tween20, 0.5 mM fructose-6-phosphate (F6P) and 0.1mM ATP. Then, 23nl of compounds or DMSO were delivered to each well using a pin tool. One ul T. brucei PFK (0.1M TEA, 0.01% Tween20, 0.1% bovine serum albumin (BSA) and 1.25nM PFK, final concentrations) was then dispensed, and plates were incubated at room temperature for 45 min. The luminescent detection reagent, Kinase-Glo Plus (Promega), was then added at 2ul/well and incubated for ten minutes at room temperature. The plates were measured on a ViewLux plate reader for luminescent signal using a clear filter with a one second exposure. The %Activity was determined from the corrected luminescence values. As no specific T. brucei PFK inhibitors have been identified in the literature, 1x (1.25nM) and 0x PFK enzyme controls (untreated) were included to normalize %Activity of identified inhibitors; 0x enzyme values corresponded to 100%Activity (full inhibition), while 1x PFK enzyme values were used to normalize 0% Activity (no inhibition). The Kinase-Glo Plus protocol varies from the primary screen in that it measures ATP, rather than ADP, concentration, and thus provides a measure of substrate depletion, rather than of product formation.
[…]
Potency is the fitted concentration of half-maximal effect.

Q: Which Potency does the source give for COC(=O)CC(=O)N1CCN(c2ccc(Cl)c(Cl)c2)CC1 here?
A: 23.9 µM (active)

Q: How did the Potency turn out when O=C1CSC(=S)N1/N=C/c1ccc(O)c([N+](=O)[O-])c1 was run?
A: inactive

Q: For O=C(NCc1ccc(Cl)c(Cl)c1)c1cccnc1, which Potency is on record?
A: 13.5 µM (active)

Q: CC(C)(C)c1nnc(NC(=O)C2c3ccccc3Oc3ccccc32)s1 was tested. Which Potency did it give?
A: 19 µM (active)

Q: For Cc1cccc(-n2c(N)c(C(=O)N3CCN(C)CC3)sc2=S)c1, which Potency is on record?
A: 6.01 µM (active)

Q: Which Potency does the source give for O=C1CSC(=S)N1c1ccc(Cl)c(Cl)c1 here?
A: inactive

Q: With C/C=C\C=C\C(=O)N1CC2(CC(c3cccc(NC(=O)/C(C)=C\C)c3)=NO2)C[C@H]1C(N)=O (stereo partly specified) as the compound, how does the Potency read?
A: 9.53 µM (active)

Q: With Cc1ccc(C)c(-c2nnc(NC(=O)CS(=O)(=O)c3ccccc3)o2)c1 as the compound, how does the Potency read?
A: inactive

Q: How did the Potency turn out when Cn1ccc(=Nc2ccc(NC(=O)c3ccc(N=c4ccn(C)c5ccc([N+](=O)[O-])cc45)cc3)cc2)cc1 was run?
A: inactive

Q: With N/C(=N\OC(=O)Nc1ccc(Cl)c(Cl)c1)c1ncc(C(F)(F)F)cc1Cl as the compound, how does the Potency read?
A: 26.9 µM (active)

Q: With Cc1c(C)c2ccc(OCC(=O)N3CCN(c4cccc(Cl)c4)CC3)cc2oc1=O as the compound, how does the Potency read?
A: 4.78 µM (active)

Q: With Cc1ccc(NC(=O)c2cc(-c3ccc(C)o3)nc3ccccc23)nc1 as the compound, how does the Potency read?
A: 6.75 µM (active)

Q: With C=C(C)C(=O)Nc1cccc(C2=NOC3(C2)C[C@H](C(N)=O)N(C(=O)C(c2ccccc2)c2ccccc2)C3)c1 (stereo partly specified) as the compound, how does the Potency read?
A: 1.51 µM (active)

Q: COC(=O)c1[nH]c2ccccc2c1NC(=O)CN1CCCc2ccccc21 was tested. Which Potency did it give?
A: inactive

Q: O=[N+]([O-])/C=C/c1ccc2c(ccn2Cc2ccccc2)c1 was tested. Which Potency did it give?
A: 10.7 µM (active)

Q: CCOc1cccc(/C=N/N2C(=O)CSC2=S)c1O was tested. Which Potency did it give?
A: 30.1 µM (active)

Q: O=[N+]([O-])c1c(NCCO)cc(Sc2nc3ccccc3s2)c2nonc12 was tested. Which Potency did it give?
A: 0.601 µM (active)

Q: For OC(CNCc1ccc(Cl)c(Cl)c1)c1ccccc1 (stereo unspecified), which Potency is on record?
A: 21.3 µM (active)

Q: O=c1[nH]c(=S)[nH]c2[nH]c(=S)[nH]c12 was tested. Which Potency did it give?
A: 1.35 µM (active)

Q: CCc1ccc(NC(=O)C(=O)NNC(=O)c2cccs2)cc1 was tested. Which Potency did it give?
A: inactive

Q: Which Potency does the source give for C=CC1=C(C(=O)O)N2C(=O)[C@@H](NC(=O)/C(=N\OCC(=O)O)c3csc(N)n3)[C@H]2SC1 here?
A: 2.69 µM (active)

Q: O=c1[nH]c2ccccc2n2c(-c3ccccc3)nnc12 was tested. Which Potency did it give?
A: 6.01 µM (active)

Q: For Nc1nc(SCc2ccc([N+](=O)[O-])cc2)c2ncn(C3OC(CO)C(O)C3O)c2n1 (stereo unspecified), which Potency is on record?
A: 23.9 µM (active)

Q: How did the Potency turn out when N#Cc1cccc(CSc2ncnc(N)n2)c1 was run?
A: 13.5 µM (active)

Q: For OCCN1CCN(C(=S)c2ccc(-c3ccccc3)cc2)CC1, which Potency is on record?
A: 9.53 µM (active)

Q: For Cc1nc(N)nc(SCc2ccc([N+](=O)[O-])cc2)c1N, which Potency is on record?
A: 10.7 µM (active)

Q: How did the Potency turn out when Cc1nn(Cc2ccc(Cl)c(Cl)c2)c(C)c1NC(=O)c1cc(C2CC2)on1 was run?
A: 5.36 µM (active)

Q: For Cn1sc(=O)c2cc(S(=O)(=O)NC3CC3)ccc21, which Potency is on record?
A: 7.57 µM (active)

Q: With Cn1nnnc1NCc1ccc(Cl)c(Cl)c1 as the compound, how does the Potency read?
A: 10.7 µM (active)

Q: How did the Potency turn out when O=C(CSc1nc(O)c(Cc2ccccc2)c(=O)[nH]1)Nc1nc2c(s1)CCCC2 was run?
A: 6.75 µM (active)

Q: With Cc1ccc(-c2nn(-c3ccccc3)cc2/C=C2\SC(=S)N(CCCCCC(=O)O)C2=O)o1 as the compound, how does the Potency read?
A: 9.53 µM (active)

Q: How did the Potency turn out when COc1ccc(N/C=C(\C2OC(=O)c3ccccc32)[N+](=O)[O-])cc1 (stereo unspecified) was run?
A: inactive

Q: O=c1ccnc(Nc2ccc(Cl)cc2)[nH]1 was tested. Which Potency did it give?
A: 21.3 µM (active)

Q: Which Potency does the source give for O=C(Cc1ccc([N+](=O)[O-])cc1)N/N=C/c1ccco1 here?
A: 19 µM (active)

Q: How did the Potency turn out when FC(F)(F)C1CCCN(c2nsc3ccccc23)C1 (stereo unspecified) was run?
A: 2.69 µM (active)

Q: For CCn1nc(C(=O)NNS(=O)(=O)c2cc(/C=C/C(=O)O)cc(OC)c2OC)c2ccccc2c1=O, which Potency is on record?
A: inactive
